From PubChem BioAssay
This is a sample that favours compounds with a hit; in the whole collection about 5.2% have one here.
Sfp PPTase inh: Sfp phosphopantetheinyl transferase inhibition. Potency, µM, most hits filed as inhibitors. AID 1490. 310,000 compounds, 3.5% hits. Biochemical Sfp PPTase activity, qHTS;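 further: the enzyme is Sfp with the accession as filed and its product quenches rhodamine fluorescence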
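Reaction rates are the 30-min fluorescence difference (ex 525, em 598 nm) in wells containing 15 nM Sfp, 5 uM rhodamine-CoA and 12.5 uM BHQ-2-YbbR at pH 7.6 with 10 mM MgCl2.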
Tau fibril ThT: inhibitors of human tau fibril formation, thioflavin T binding; P10636; recombinant tau K18 P301L, heparin-induced fibrillization, ThT fluorescence; Potency, µM (doses to about 57.4 µM), usual class: inhibitors; 270,000 compounds, 2.1% hits; AID 1460; further: nearly all actives have a fitted effect of over 55% in size
Target sequence (P10636 561-689 P618L limits assumed): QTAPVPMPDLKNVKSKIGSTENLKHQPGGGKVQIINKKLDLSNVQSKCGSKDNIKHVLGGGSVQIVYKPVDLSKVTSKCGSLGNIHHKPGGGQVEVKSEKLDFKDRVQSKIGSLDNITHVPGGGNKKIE
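Tau K18 P301L fragment (15 uM unlabeled plus 0.24 uM Alexa 594-labeled) in 100 mM sodium acetate pH 7 with compound, fibrillization induced by 20 uM heparin for 6 hr at 37 C. Thioflavin T (30 uM) added, fluorescence read after 1 hr (ex 450, em 510 nm).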
Tau FP inhib: tau fibrillization inhibition (FP); Potency, µM (series often up to 57.7 µM), hits mostly inhibitors; AID 1468; K18 P301L tau heparin fibrillization, Alexa594 FP, 6 h; 280,000 compounds, 0.39% hits; further: nearly all actives have a fitted effect of over 55% in size
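Quantitative HTS format: compounds meet 15 uM recombinant K18 P301L tau and Alexa 594-tau tracer in 100 mM sodium acetate pH 7; 20 uM heparin triggers fibrillization at 37 C over 6 hr; FP gives the signal.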
Tau fluor counter: counter-screen for tau fibril formation inhibitors. tau K18 P301L Alexa594 fluorescence, heparin fibrillization. 280,000 compounds, 0.93% hits. Potency, µM (highest dose often 57.7 µM); further: nearly all actives have a fitted effect of over 55% in size
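Human tau K18 P301L (15 uM unlabeled, 0.24 uM Alexa 594-labeled) in 100 mM sodium acetate pH 7 with 20 uM heparin, 6 hr at 37 C. ThT 30 uM added, 1 hr ambient; Alexa 594 FP and total fluorescence read at 555/632 nm.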
FBPA coupling cs: inhibits coupling enzyme system, counter-screen for aldolase hits; coupling enzyme system counterscreen, AmpLite Red fluorescence; activity change, negative = inhibition, % at 58.2 µM, hits read low; 290,000 compounds, 0.67% hits; AID 2472; in the data active means activity change below about -30%
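Activity here indicates interference with the coupling reaction, not aldolase inhibition. Compounds at 57.5 uM final met coupling enzymes for 10 min at RT; substrate and AmpLite Red detection followed, with a 525/598 nm fluorescence read after 20 min.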
Hits are given with their value; n = inactive; u = inconclusive; x = no result given; ! = not confirmed by another sample; [ ] = another dose, or the depositor's remark. Unless noted, the call rests on the fitted dose curve; in most records, active means well fitted curve in the direction sought with a large enough effect; inconclusive means small, poorly fitted or top-dose-only effect, or another doubt; inactive means no such curve, though single readings can be large; an effect the other way counts as inactive or inconclusive.

SMILES	Sfp PPTase inh	Tau fibril ThT	Tau FP inhib	Tau fluor counter	FBPA coupling cs
Cc1nn(C)c(C)c1CN(C)C(=O)c1cc2nc(-c3ccco3)cc(C(F)(F)F)n2n1	n	n	n	n	n
CCC(=O)N1CCN(c2ccc(NC(=O)c3ccc([N+](=O)[O-])o3)cc2)CC1	n	3.16µM	n	n	n
COc1ccc(S(=O)(=O)N2CN(Cc3ccco3)c3nc4ccccc4nc32)cc1	56µM	22µM	u	n	n
Oc1ccc(-c2nc(=S)[nH][nH]2)cc1	u	n	n	n	n
COCCCn1c(Cc2csc(Nc3ccccc3)n2)nnc1SCC(N)=O	32µM	n	n	n	n
NS(=O)(=O)c1ccc(NC(=S)NC(=O)c2ccco2)cc1	45µM!	n	n	n	n
COC(=O)c1cc2sc(C)cc2n1Cc1cccc(OC)c1	x	u	n	u	x
CCOC(=O)Cn1nnnc1CN(Cc1ccccc1)Cc1cc2cc(CC)ccc2[nH]c1=O	n	n	n	n	n
Cc1cccc(NC(=O)CN2C(=O)C(c3ccc(F)cc3)=NC23CCCCCC3)c1C	x	n	n	n	x
Nc1ccc2nc(-c3ccc(Cl)cc3)[nH]c2c1	n	14µM	n	25µM[quencher]	n
CCCCC[C@H](O)/C=C/[C@H]1C=CC(=O)[C@@H]1C/C=C\CCCC(=O)O	56.2µM!	n	n	n	n
C=CC1=C2C=C(C3CC3)N(Cc3ccccc3)C=C2C(=O)C(C)(OC(=O)c2ccco2)C1=O (stereo not given)	n	n[11.5 µM]	n[11.6 µM]	n[11.6 µM]	-36
CC(=O)Nc1ccc(-n2nnnc2SCC(=O)Nc2cccc(NC(=O)c3ccco3)c2)cc1	50.1µM	n	n	n	n
Cc1ccc(C2=Nc3ccccc3N(CC(=O)Nc3ccccc3F)C(=O)C2)cc1C	x	n	n	n	x
CC(=O)NS(=O)(=O)c1ccc(NC(=S)NC(=O)c2ccco2)cc1	u	n	n	n	n
Cc1ccc2c(c1)C(c1ccc(F)cc1)N(C(=O)c1ccc(S(=O)(=O)N3CCCCC3)cc1)CC(=O)N2 (stereo not given)	x	n	n	n	x
O=C(CCSc1ccccn1)Nc1ccc(Br)cc1	n	n	n	n	n
CCOC(=O)c1cccc(NC(=O)CCn2nc(C)c3c(C)n(-c4ccccc4)nc3c2=O)c1	x	n	n	n	x
Cc1ccc(S(=O)(=O)N2CN(Cc3ccco3)c3nc4ccccc4nc32)cc1C	40µM	n	n	n	n
c1cc2cn[nH]c2cc1NC1CCCCCC1	45µM	28µM	u	u	-67
CCCCCCCCCCC(C)=O	n	x	x	x	n
Cc1ccc(C)c(NC(=S)Nc2cccc3cnccc23)c1	32µM	u	u	n	-37
c1ccc(-c2nc(-c3ccco3)n3ccccc23)cc1	7.08µM	n	n	n	n
CCOC(=O)N/N=C/c1cn(CCCOc2ccc(C)cc2)c2ccccc12	n	u	n	u	n
CCCOc1ccc(C(=O)N/N=C/c2c[nH]c3ccc(Br)cc23)cc1	n	x	x	x	n
SMILES	Sfp PPTase inh	Tau fibril ThT	Tau FP inhib	Tau fluor counter	FBPA coupling cs
O=c1c2c(-c3ccccc3)csc2ncn1/N=C/c1cccc([N+](=O)[O-])c1O	n	14µM	n	n	n
CCCCCC(=O)Nc1nnn(CCC)n1	n	n	n	n	n
CCOC(=O)C1=C(C)NC(C)=C(C(=O)OCC)C1c1ccc(OC)cc1	n	n	n	n	n
CSc1nc(SCCO)c2sc3nc(-c4ccco4)c4c(c3c2n1)CC(C)(C)OC4	20µM	u	n	n	n
Cc1ccc(NC(=O)C2CCCN(c3cnccn3)C2)cc1Cl (stereo not given)	x	n	n	n	x
Cc1cccc(C)c1NCc1n[nH]c(=S)n1-c1ccccc1	79µM	n	n	n	n
Cc1cc(/C=C/c2ccc3cc(N(C)C)ccc3[n+]2C)c(C)n1-c1ccccc1	n	x	n	x	n
CC1CC1C(=O)Nc1nc(-c2cccs2)c(-c2cccs2)s1 (stereo not given)	50.1µM	u	n	u	n
Cc1ccc(C(=O)/C=C/c2cn(CC(O)CN3CCCCCC3)c3ccccc23)cc1 (stereo not given)	x	13µM	n	u	x
Cc1ccc(C)c(N2C(=O)N(C)c3ccccc3S2(=O)=O)c1	x	n	n	n	x
CCc1ccc(NS(=O)(=O)c2ccc(-c3cc(C)no3)cc2)cc1	x	n	u	u	x
[N-]=C=C1C(=O)NC(=O)C([n+]2ccc(-c3ccncc3)cc2)C1c1ccccc1C(F)(F)F (stereo not given)	50.1µM	x	n[0.0958 µM]	n[0.0958 µM]	-64.7
CC(=O)O[C@H]1CC(C)(C)C(=C=C/C(C)=C/C=C/C(C)=C/C=C/C=C(C)/C=C/C=C(\C)C(=O)C[C@@]23O[C@]2(C)C[C@@H](O)CC3(C)C)[C@](C)(O)C1	n	25.1µM	u	n	n
C#CCn1c(C2CC(=O)N(c3ccc(OC)cc3)C2)nc2ccccc21 (stereo not given)	x	n	n	n	x
NC(C(=O)O)c1ccc(O)cc1 (stereo not given)	n	x	x	x	x
Cc1[nH]c2ccccc2c1CN1CCN(c2ccccn2)CC1	n	u	n	u	n
Cc1cc(C(=O)N/N=C/c2ccccn2)n[nH]1	40µM	n	n	n	n
CCc1nnc(NC(=O)c2nc(SCc3ccc(F)cc3)ncc2Cl)s1	x	n	n	n	x
O=C1CC(c2ccco2)=Nc2ccccc2N1	50.1µM	n	n	n	n
COc1cc(-c2nc3ccccc3s2)ccc1O	n	u	n	u	n
CCOCCCNC(=O)c1ccc(-n2c(-c3ccccc3)cc3c2CCC(C)C3)cc1 (stereo not given)	x	n	5µM	u	x
Oc1ccc(Cl)cc1-c1cc(-c2ccco2)[nH]n1	50µM	n	u	u	n
O=C(O)c1cc(-c2ccco2)nn1-c1ccc(Cl)cc1	16µM	n	n	n	n
O=C(c1ccc2c(c1)OCO2)[C@@H]1[C@@H]2C(=O)N(C3CCCCC3)C(=O)[C@@H]2C2c3ccccc3C=CN21 (stereo not given in full)	n	28µM	u	u	-36
CC(=O)C1=C(C)NC(SCC(=O)c2ccc(Cl)cc2Cl)=C(C#N)C1c1ccco1 (stereo not given)	45µM	u	n	u	n
SMILES	Sfp PPTase inh	Tau fibril ThT	Tau FP inhib	Tau fluor counter	FBPA coupling cs
O=C(CSc1nc2cc3ccccc3cc2[nH]1)Nc1cccc(C(F)(F)F)c1	x	n	3.2µM	u	x
N#Cc1ccc(N2C(=O)[C@@H]3C(C(=O)c4ccc5ccccc5n4)=NN[C@@H]3C2=O)cc1	n	n	n	n	n
CCOC(=O)c1c(NC(=S)Nc2ccccc2)sc2c1CCCCC2	u	n	n	n	n
N#CC(C#N)=C1NC2(CCCCC2)Cc2ccccc21	n	n	n	n	n
CC1=CC2(O)OCCN(CCO)C2=CC1=O (stereo not given)	56µM	28µM	u	u	-67
CC(=O)N1CCc2cc(Br)cc(S(=O)(=O)N3CCC(C)CC3)c21	x	n	n	n	x
Cn1nnnc1SCCCNCc1cc(Br)ccc1OCc1ccccc1	x	n	n	n	x
COC(=O)c1ccc(NC(=O)Cn2c(=O)oc3ccccc32)cc1	x	n	n	n	x
Cc1ccccc1NS(=O)(=O)c1ccc2[nH]c3c(c2c1)CCCCC3	x	n	n	14µM[quencher]	x
Cc1ccc(SCc2[nH]nc3c2C(c2ccco2)C(C#N)=C(N)O3)cc1 (stereo not given)	n	20µM	u	u	n
